High-throughput results (PubChem)
This is a sample that favours compounds with a hit; in the whole collection about 6.2% have one here.
HCMV antiviral: qHTS Assay for inhibitors of the human cytomegalovirus (HCMV) | HFF cells, HCMV-luciferase reporter, 72 h; hits give low values | 410,000 tested, 4.5% active | activity change, negative = inhibition, % at 57.5 µM | AID 1259415, 2018; in the data active = activity change below about -60%; inconclusive = no clear call, values can overlap the other calls; inactive = above about -39%
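After 16 h attachment at 37C, HFF cells received test compound and HCMV-luciferase (1 PFU/cell); reporter luminescence read 72 h later, data normalized against buffer-only and known inhibitor Salinomycin.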
LASV entry inh: qHTS for Inhibitors of binding or entry into cells for Lassa Virus | 300,000 tested, 1.2% active | AID 540256, 2011 | Lassa virus pseudotype entry inhibition, cell reporter | Potency, µM (doses to about 37.9 µM), without a hit: at the highest dose activity change, negative = inhibition, most hits filed as inhibitors; calls by dose curve; tested in HEK293 cells; note: potency is the fitted concentration of half-maximal effect; nearly all actives have a fitted effect of over 50% in size
FMDV antiviral: High Throughput Screening for Foot and Mouth Disease Virus Antivirals. FMDV antiviral cell-based qHTS. Potency, µM (highest dose often 57.9 µM), for the others: top-dose activity change, negative = inhibition, most hits filed as inhibitors. 410,000 tested, 1.2% active; calls by dose curve; tested in HEK293T cells; note: read-out not given here; potency is the fitted concentration of half-maximal effect; nearly all actives have a fitted effect of over 45% in size
Marburg entry inh: qHTS for inhibitors of binding or entry into cells for Marburg Virus; Potency, µM (highest dose often 37.8 µM), inactives show at the top dose activity change, negative = inhibition, actives largely listed as inhibitors; Marburg virus pseudotyped entry inhibition, cell reporter; 300,000 tested, 1.8% active; calls by dose curve; tested in HEK293 cells; note: potency is the fitted concentration of half-maximal effect
Numbers without * were called inactive; ? = inconclusive; . = no result given; [ ] = remark or other dose. % is set by controls: 0 for no effect and ±100 for the full control effect.

SMILES	HCMV antiviral	LASV entry inh	FMDV antiviral	Marburg entry inh
Cc1nn(C)c(Cl)c1NC(=O)OCc1ccc(Cl)cc1Cl	-96*	-25%	?	?
COc1ccc(C(=O)NNc2ncnc3c2cnn3-c2cccc(Cl)c2)cc1OC	-86*	?	0%	.
C[C@@H]1CN([C@H](C)CO)C(=O)CCCn2nncc2CO[C@H]1CN(C)C(=O)c1cc(-c2ccccc2)on1	18	.	-22%	.
Cc1ccc(C2=Nc3ccccc3N(CC(=O)NCc3ccccc3Cl)C(=O)C2)cc1C	86	?	32%	.
CCc1ccc(C(=O)c2cncc(Br)c2)cc1	-69*	5%	-3%	?
COc1cc(/C=N/NC(=O)CCN2CCN(C(c3ccccc3)c3ccccc3)CC2)ccc1O	2	-21%[46.1 µM]	-17%	?
CCN(CC)CCNC(=O)c1cc2c(s1)-c1ccccc1SC2	-72*	.	-8%	.
CCN(Cc1ccccc1)S(=O)(=O)c1ccc(C(=O)N(CCCN(C)C)c2nc3ccc(F)cc3s2)cc1	-80*	?	12%	?
Nc1nc(NCCc2ccccc2)nc(NCc2ccccc2)c1[N+](=O)[O-]	-3	.	0%	5%
COc1ccc2nc(N=NC3=C(O)CC(C)(C)CC3=O)sc2c1	-95*	15µM*	12%	13µM*
C/C(=N\NC(=O)C1COc2ccccc2O1)c1cccs1 (stereo unspecified)	-60*	12%	.	5%
CC(=O)c1cccc(NC(=O)C2=CC(c3cccs3)=NS(=O)(=O)N2C)c1	-10	-14%[46.1 µM]	-11%	-22%[46.1 µM]
CC(C)Oc1ccc(C(=O)NC2CCN(Cc3ccccc3)CC2)cc1	?	-2%[46.1 µM]	?	?
O=C(ONC(=O)C1C2C=CC(C2)C1C(=O)NOC(=O)c1ccccc1)c1ccccc1 (stereo unspecified)	-30	7.9µM*	-24%	4µM*
COCCCNC(=O)CN(c1cc(Cl)ccc1OC)S(=O)(=O)c1ccc(C)c([N+](=O)[O-])c1	-24	?	5%	-12%[46.1 µM]
CCOc1cccc2sc(NC(=O)CCS(=O)(=O)c3ccccc3)nc12	.	?	-9%	10µM*
CC(=O)N(c1ccc(N(C(C)=O)S(=O)(=O)c2ccccc2)cc1)S(=O)(=O)c1ccccc1	-11	?	1%	1%[46.1 µM]
CS/C(=C\[N+](=O)[O-])Nc1ccc(OC(F)(F)F)cc1	-61*	.	-23%	.
CNC(=O)c1ccsc1NC(=O)CCS(=O)(=O)c1ccc(Cl)cc1	?	6%[46.1 µM]	-16%	-17%
COc1cccc(/C=N\NC(=O)c2ccc(Cn3cc(Br)c([N+](=O)[O-])n3)o2)c1O	-81*	6.3µM*	10%	4µM*
CCOc1ccc(CN(C)C(=O)CCc2ccc(S(=O)(=O)N3CCCCCC3)cc2)cc1	-60*	.	?	.
COc1cc(C2C3=C(COC3=O)Oc3cc4c(cc32)OCO4)cc(OC)c1O (stereo unspecified)	-79*	?	-17%	?
COc1cc(C2Oc3nc(SC)nnc3-c3ccccc3N2C(C)=O)cc(Cl)c1OC (stereo unspecified)	4	6%[46.1 µM]	-14%	-15%[46.1 µM]
COC(=O)c1ccc(NC(=O)CCCC(=O)OCC(=O)c2ccc(Cl)cc2)cc1	-1	2%[46.1 µM]	-12%	3%[46.1 µM]
COc1cc(C2Nc3ccccc3-c3nnc(SCc4ccc(C)cc4)nc3O2)cc(OC)c1O (stereo unspecified)	-7	-6%[46.1 µM]	22µM*	?
SMILES	HCMV antiviral	LASV entry inh	FMDV antiviral	Marburg entry inh
N#C/C(=C\c1ccc([N+](=O)[O-])cc1)c1ccccn1	-75*	2%	15%	13%[46.1 µM]
COc1cc(-c2noc(-c3ccc(N4CCOCC4)c([N+](=O)[O-])c3)n2)cc(OC)c1OC	6	12%[46.1 µM]	?	-2%[46.1 µM]
CCCCNC(=O)CSc1nc2cc3c(cc2c(=O)n1CCCCCC(=O)NCCc1ccc(OC)c(OC)c1)OCO3	13	28%[46.1 µM]	-4%	.
O=C(c1ccco1)N1CCN(c2nc3ccccc3c(=O)n2-c2ccccc2)CC1	-10	?	7.1µM*	-28%
C/C(=N\NC(=O)c1cc2ccccc2cc1O)c1ccccn1	-99*	?	?	?
O=C(NCc1ccc2[nH]c3c(c2c1)CCCC3)c1ccc(S(=O)(=O)N2CCOCC2)cc1	-4	?	-5%	-3%
CN(C)c1ccc(CN2CCC(C(=O)NC(c3ccc(F)cc3)c3ccc4ccccc4n3)CC2)cc1 (stereo unspecified)	11	.	-7%	.
OCC[C@H]1C[C@H](O)[C@@H](O)[C@]2(OCc3ccccc32)O1	-5	.	-12%	.
C[C@H](CO)N1C[C@H](C)[C@H](CN(C)C(=O)C2CC2)OCc2cnnn2CCCC1=O	14	.	-4%	.
COc1ccc(-c2cnn3c4c(c(C)nc23)CCN4C(C)C)cc1OC	-24	0%	61%	1%
CCCCc1ncc(CN2CCC(CC3CCCCO3)(C(=O)OCC)CC2)[nH]1 (stereo unspecified)	-25	26%[46.1 µM]	16%	?
CCOc1ccc(S(=O)(=O)NCC(c2ccc3c(c2)OCO3)N2CCN(C)CC2)cc1 (stereo unspecified)	-21	?	-2%	7.9µM*
COC(=O)C1=C(N)OC2=C(C(=O)CCC2)C1c1ccc2c(c1)OCO2 (stereo unspecified)	23	.	0%	.
CCCS(=O)(=O)c1nc(S(=O)(=O)c2ccc(C)cc2)c(N2CCN(CC)CC2)s1	-80*	.	-2%	.
CCOc1ccc2c(c1)C(=O)C(=O)N2CC1COc2ccccc2O1 (stereo unspecified)	-65*	.	?	.
CCCn1c(=N)n(CC(=O)c2ccc(Cl)cc2)c2ccccc21	-83*	?	12%	?
Cc1cc(C)nc(SCC(=O)Nc2ccnc3ccccc23)n1	-89*	?	?	?
CCOC(=O)c1c(NC(=O)CSc2nc3cc(Cl)ccc3s2)sc(C(C)=O)c1C	-61*	10%	.	25%
O=C(Nc1ccncc1)Nc1cccc(Cl)c1	14	.	6%	.
O=C(CCCOc1ccc(Cl)cc1Cl)N/N=C/c1ccc(Cl)cc1	24	?	-3%	?
COc1ccc(/C(C)=N/NC(=O)c2cc(-c3cccnc3)nc3ccccc23)cc1	-3	0%	32%	-26%
C=CCNC(=S)N/N=C/c1ccc(C(F)(F)F)cc1	-86*	.	?	.
O=C(Cc1ccc(Cl)cc1)N/N=C/c1ccccc1	-68*	.	5%	.
CCN1C(=O)S/C(=C/c2ccc(Sc3nc4ccccc4[nH]3)o2)C1=O	-65*	?	16µM*	?
Cc1ccc(NC(=O)Cn2nnc3ccccc32)c(C)c1	-36	15%	-2%	2%[46.1 µM]
CCOc1ccc(N=C/C=C/c2ccccc2)c(O)c1	-14	.	39%	.
c1cnc(N2CCN(c3nc4ccccc4n4cnnc34)CC2)nc1	-7	4%	9%	6%
CC(=O)Oc1ccc(C(=O)Nc2cc(C)on2)cc1	30	.	49%	.
Cc1ccc(-n2nc3c(N4CCC(C(=O)NCc5ccccc5C)CC4)nnc(C)c3c2C)cc1	.	.	-18%	.
COc1ccccc1Nc1nc(-c2sc(N)nc2C)cs1	-26	.	46%	.
